Laboratory results taken from the supplement of paper PMC10849652.
The full data set covers some 7,900 targets. This sample favours those with a hit. About 0.6% of all pairs of compound and target were hits.

Compound: CNC(=O)c1ccc(Nc2ncc(C(F)(F)F)c(NCc3nccnc3N(C)S(C)(=O)=O)n2)cc1 [defactinib]
Assay: log2 fold change, soluble protein after heating vs DMSO (PISA); higher = thermal stabilisation; K562 cells, 10 uM, 30 min; active = over 0.2 and 3.5 SD of the protein, either way, in both replicates (recomputed)
How it was run: (§1)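 K562 cells at 2×10^6 cells/mL were exposed to 10 μM compound for 30 min, then aliquots were heated for 3 min across 48°C-58°C, pooled, and extracted in PBS containing 0.5% NP-40 at 4°C. The supernatant after 21,000xg for 90 min was taken as soluble protein and measured by TMTpro 16plex LC-MS/MS with channel sums equalised. Thermal stability is reported relative to control samples, with values from duplicates. Fold changes are given on a log2 scale.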

Chain of UniProt P23497 (P23497 whole entry, looked up): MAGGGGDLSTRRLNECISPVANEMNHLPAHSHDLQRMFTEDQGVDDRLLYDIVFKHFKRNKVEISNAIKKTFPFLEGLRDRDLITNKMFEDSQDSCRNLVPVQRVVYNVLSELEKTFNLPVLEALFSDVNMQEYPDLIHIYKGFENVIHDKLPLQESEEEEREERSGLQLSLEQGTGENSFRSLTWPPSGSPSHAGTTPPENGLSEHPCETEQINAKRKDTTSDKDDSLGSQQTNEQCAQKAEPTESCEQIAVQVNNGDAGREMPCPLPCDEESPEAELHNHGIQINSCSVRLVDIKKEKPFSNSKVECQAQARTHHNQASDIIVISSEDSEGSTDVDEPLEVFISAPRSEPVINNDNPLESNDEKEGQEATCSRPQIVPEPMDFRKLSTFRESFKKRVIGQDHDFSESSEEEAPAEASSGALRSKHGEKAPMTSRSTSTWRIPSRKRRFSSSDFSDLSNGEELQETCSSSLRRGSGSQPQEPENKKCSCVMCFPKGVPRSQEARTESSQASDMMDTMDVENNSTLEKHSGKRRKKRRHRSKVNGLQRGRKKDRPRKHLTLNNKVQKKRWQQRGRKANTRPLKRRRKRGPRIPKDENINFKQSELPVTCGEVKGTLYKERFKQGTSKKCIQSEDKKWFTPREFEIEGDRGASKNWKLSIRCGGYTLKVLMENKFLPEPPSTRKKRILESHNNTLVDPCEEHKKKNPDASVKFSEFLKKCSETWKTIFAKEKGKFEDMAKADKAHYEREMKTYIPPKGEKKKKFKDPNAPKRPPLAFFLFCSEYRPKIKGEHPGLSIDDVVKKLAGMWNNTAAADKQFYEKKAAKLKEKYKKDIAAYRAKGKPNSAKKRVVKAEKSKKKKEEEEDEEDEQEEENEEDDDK
Chain of UniProt Q969G3 (Q969G3 whole entry, looked up): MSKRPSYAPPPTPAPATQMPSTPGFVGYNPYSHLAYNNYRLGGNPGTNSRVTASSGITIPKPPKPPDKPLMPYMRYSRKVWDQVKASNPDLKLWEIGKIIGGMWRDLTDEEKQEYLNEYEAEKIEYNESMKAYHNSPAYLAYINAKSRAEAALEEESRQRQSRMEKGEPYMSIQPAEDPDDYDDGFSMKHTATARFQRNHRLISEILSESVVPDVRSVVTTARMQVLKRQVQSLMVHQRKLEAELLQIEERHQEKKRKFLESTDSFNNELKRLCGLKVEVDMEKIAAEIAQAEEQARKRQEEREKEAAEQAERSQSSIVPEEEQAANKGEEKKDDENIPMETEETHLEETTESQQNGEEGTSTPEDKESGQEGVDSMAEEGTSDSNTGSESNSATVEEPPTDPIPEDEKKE
Chain of UniProt Q01082 (Q01082 whole entry, looked up): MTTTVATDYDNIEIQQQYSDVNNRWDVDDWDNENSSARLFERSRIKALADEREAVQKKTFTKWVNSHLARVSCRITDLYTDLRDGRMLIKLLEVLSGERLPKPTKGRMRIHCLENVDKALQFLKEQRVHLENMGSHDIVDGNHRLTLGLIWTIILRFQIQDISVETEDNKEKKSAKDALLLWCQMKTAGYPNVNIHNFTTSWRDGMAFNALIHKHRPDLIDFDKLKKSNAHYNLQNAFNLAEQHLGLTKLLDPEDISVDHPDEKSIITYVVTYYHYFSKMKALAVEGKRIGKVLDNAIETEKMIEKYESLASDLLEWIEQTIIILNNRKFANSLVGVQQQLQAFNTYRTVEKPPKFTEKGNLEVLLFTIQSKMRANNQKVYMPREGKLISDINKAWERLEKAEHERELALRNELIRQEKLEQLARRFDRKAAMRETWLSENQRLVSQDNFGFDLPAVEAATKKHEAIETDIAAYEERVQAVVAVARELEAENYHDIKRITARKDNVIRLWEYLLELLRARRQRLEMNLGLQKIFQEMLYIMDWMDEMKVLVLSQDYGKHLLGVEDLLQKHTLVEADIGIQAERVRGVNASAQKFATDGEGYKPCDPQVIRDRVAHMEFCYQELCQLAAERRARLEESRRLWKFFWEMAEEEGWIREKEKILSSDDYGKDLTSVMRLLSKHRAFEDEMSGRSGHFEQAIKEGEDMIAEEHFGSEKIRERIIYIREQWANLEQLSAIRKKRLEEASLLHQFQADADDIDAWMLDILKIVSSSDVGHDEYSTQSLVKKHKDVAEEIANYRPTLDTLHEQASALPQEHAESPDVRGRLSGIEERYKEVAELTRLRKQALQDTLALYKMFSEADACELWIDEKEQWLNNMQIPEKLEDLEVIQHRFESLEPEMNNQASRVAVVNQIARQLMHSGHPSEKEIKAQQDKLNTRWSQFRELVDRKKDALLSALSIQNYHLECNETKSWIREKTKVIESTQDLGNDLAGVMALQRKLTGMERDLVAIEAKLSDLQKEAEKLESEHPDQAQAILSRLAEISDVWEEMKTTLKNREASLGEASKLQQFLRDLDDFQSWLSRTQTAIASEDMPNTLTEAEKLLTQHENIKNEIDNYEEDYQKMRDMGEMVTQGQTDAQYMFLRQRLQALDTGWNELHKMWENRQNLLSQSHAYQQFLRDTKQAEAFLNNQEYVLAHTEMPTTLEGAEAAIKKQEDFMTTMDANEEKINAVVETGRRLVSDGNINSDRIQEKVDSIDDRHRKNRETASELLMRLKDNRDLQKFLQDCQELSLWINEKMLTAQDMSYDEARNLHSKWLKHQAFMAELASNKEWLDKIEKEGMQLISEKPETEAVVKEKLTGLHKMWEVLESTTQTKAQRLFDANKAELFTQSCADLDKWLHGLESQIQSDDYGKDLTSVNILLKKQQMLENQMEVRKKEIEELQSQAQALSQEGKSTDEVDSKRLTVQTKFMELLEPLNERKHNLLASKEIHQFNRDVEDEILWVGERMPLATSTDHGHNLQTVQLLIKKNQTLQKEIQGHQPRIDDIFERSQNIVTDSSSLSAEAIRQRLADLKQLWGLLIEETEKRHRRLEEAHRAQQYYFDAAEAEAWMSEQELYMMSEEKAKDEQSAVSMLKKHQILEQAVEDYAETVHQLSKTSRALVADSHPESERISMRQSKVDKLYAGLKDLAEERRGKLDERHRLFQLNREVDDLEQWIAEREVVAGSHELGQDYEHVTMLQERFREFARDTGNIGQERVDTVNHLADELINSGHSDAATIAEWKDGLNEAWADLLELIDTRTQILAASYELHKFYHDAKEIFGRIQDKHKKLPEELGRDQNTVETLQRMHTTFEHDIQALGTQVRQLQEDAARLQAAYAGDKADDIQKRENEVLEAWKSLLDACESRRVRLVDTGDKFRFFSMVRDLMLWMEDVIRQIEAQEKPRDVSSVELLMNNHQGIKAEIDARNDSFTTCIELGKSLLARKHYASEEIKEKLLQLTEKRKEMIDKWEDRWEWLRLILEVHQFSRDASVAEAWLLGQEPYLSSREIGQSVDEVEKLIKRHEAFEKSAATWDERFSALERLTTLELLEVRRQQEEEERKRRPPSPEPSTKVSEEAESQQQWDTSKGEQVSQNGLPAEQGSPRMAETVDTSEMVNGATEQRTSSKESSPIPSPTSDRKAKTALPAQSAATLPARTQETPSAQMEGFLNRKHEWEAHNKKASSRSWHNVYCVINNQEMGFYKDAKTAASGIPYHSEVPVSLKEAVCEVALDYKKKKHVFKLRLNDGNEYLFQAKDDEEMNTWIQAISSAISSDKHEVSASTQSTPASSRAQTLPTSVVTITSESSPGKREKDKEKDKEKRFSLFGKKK
Chain of UniProt Q96BZ9 (Q96BZ9 whole entry, looked up): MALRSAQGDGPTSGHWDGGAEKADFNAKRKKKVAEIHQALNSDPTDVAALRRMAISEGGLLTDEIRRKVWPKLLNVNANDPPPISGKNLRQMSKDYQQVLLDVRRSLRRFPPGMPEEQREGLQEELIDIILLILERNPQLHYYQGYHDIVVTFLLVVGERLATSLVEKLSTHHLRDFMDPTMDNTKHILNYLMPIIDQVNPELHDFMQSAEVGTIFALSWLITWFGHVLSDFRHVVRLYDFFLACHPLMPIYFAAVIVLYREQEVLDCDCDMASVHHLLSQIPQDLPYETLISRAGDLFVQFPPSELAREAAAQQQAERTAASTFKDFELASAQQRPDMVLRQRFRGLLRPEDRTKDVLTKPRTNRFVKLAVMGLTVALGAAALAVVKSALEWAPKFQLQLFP
Chain of UniProt Q5VWP2 (Q5VWP2 whole entry, looked up): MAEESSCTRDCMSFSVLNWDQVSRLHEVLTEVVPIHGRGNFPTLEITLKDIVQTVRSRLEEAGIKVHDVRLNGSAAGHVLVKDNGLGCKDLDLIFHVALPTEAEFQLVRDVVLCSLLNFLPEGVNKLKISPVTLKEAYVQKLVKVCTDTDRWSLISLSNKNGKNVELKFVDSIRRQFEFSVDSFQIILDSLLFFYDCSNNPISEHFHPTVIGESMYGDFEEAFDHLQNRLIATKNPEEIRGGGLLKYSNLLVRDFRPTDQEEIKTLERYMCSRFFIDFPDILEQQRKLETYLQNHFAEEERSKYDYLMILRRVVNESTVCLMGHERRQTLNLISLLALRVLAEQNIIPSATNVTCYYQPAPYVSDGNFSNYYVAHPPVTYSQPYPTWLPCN
Chain of UniProt Q15005 (Q15005 whole entry, looked up): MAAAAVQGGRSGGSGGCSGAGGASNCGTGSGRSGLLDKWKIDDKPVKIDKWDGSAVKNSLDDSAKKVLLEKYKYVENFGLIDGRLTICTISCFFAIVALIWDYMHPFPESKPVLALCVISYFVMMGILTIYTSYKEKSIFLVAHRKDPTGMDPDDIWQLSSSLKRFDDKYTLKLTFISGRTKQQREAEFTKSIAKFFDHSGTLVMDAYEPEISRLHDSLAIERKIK
Chain of UniProt Q9BYN0 (Q9BYN0 whole entry, looked up): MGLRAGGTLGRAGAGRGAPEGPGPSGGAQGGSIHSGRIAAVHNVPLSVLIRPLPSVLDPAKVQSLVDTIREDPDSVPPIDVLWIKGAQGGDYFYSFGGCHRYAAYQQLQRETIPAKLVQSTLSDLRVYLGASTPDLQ
Chain of UniProt O95772 (O95772 whole entry, looked up): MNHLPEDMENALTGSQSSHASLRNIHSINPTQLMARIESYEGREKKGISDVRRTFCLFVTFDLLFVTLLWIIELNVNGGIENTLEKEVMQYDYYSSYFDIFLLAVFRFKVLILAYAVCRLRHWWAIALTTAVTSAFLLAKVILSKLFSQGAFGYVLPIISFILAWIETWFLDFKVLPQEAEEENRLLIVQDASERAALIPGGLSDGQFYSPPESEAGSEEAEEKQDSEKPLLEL

Q: SYNE2 isoform 2 (UniProt Q8WXH0) was tested. Which log2 fold change did it give?
A: Its log2 fold change is 0.029 (inactive).

Q: How did the log2 fold change turn out when TBK1 (UniProt Q9UHD2) was run?
A: The log2 fold change was 0.079 (inactive).

Q: How did the log2 fold change turn out when SLC38A7 (UniProt Q9NVC3) was run?
A: The log2 fold change was -0.126 (inactive).

Q: With TENT5C (UniProt Q5VWP2) as the target, how does the log2 fold change read?
A: The log2 fold change was 0.071 (inactive).

Q: SRXN1 (UniProt Q9BYN0) was tested. Which log2 fold change did it give?
A: Its log2 fold change is -0.283 (inactive).

Q: For SLC29A3 (UniProt Q9BZD2), which log2 fold change is on record?
A: Its log2 fold change is 0.013 (inactive).

Q: SMARCE1 (UniProt Q969G3) was tested. Which log2 fold change did it give?
A: The log2 fold change was 0.579 (active).

Q: Which log2 fold change does the source give for SRC isoform 2 (UniProt P12931) here?
A: The log2 fold change was -0.077 (inactive).

Q: Which log2 fold change does the source give for SLC39A11 (UniProt Q8N1S5) here?
A: The log2 fold change was 0.074 (inactive).

Q: With TBC1D15 isoform 3 (UniProt Q8TC07) as the target, how does the log2 fold change read?
A: The log2 fold change was -0.09 (inactive).

Q: How did the log2 fold change turn out when SNX15 (UniProt Q9NRS6) was run?
A: Its log2 fold change is -0.177 (inactive).

Q: SPPL2B (UniProt Q8TCT7) was tested. Which log2 fold change did it give?
A: The log2 fold change was -0.014 (inactive).

Q: How did the log2 fold change turn out when SMIM20 isoform 2 (UniProt Q8N5G0) was run?
A: Its log2 fold change is -0.138 (inactive).

Q: For SRSF9 (UniProt Q13242), which log2 fold change is on record?
A: The log2 fold change was 0.276 (inactive).

Q: With SLC35F6 (UniProt Q8N357) as the target, how does the log2 fold change read?
A: Its log2 fold change is -0.043 (inactive).

Q: Which log2 fold change does the source give for TBC1D20 isoform 3 (UniProt Q96BZ9) here?
A: Its log2 fold change is -0.044 (inactive).

Q: Which log2 fold change does the source give for TEX264 (UniProt Q9Y6I9) here?
A: Its log2 fold change is 0.112 (inactive).

Q: How did the log2 fold change turn out when SPCS2 (UniProt Q15005) was run?
A: Its log2 fold change is -0.026 (inactive).

Q: Which log2 fold change does the source give for TJP1 (UniProt Q07157) here?
A: The log2 fold change was -0.16 (inactive).

Q: Which log2 fold change does the source give for TACC2 (UniProt O95359) here?
A: Its log2 fold change is -0.091 (inactive).

Q: How did the log2 fold change turn out when SNRPB2 (UniProt P08579) was run?
A: Its log2 fold change is 0.193 (inactive).

Q: With STK26 (UniProt Q9P289) as the target, how does the log2 fold change read?
A: The log2 fold change was 0.067 (inactive).

Q: How did the log2 fold change turn out when SP100 isoform 4 (UniProt P23497) was run?
A: The log2 fold change was -0.087 (inactive).

Q: How did the log2 fold change turn out when STARD3NL (UniProt O95772) was run?
A: Its log2 fold change is -0.007 (inactive).

Q: How did the log2 fold change turn out when SNX5 (UniProt Q9Y5X3) was run?
A: The log2 fold change was -0.014 (inactive).

Q: For TMBIM6 isoform 2 (UniProt P55061), which log2 fold change is on record?
A: The log2 fold change was -0.007 (inactive).

Q: For TARS2 (UniProt Q9BW92), which log2 fold change is on record?
A: The log2 fold change was -0.033 (inactive).

Q: For SPTBN1 (UniProt Q01082), which log2 fold change is on record?
A: Its log2 fold change is -0.125 (inactive).

Q: For SLC35A1 (UniProt P78382), which log2 fold change is on record?
A: Its log2 fold change is -0.198 (inactive).

Q: Which log2 fold change does the source give for SLC38A2 (UniProt Q96QD8) here?
A: Its log2 fold change is -0.034 (inactive).

Q: With SUN1 isoform 9 (UniProt O94901) as the target, how does the log2 fold change read?
A: The log2 fold change was 0.049 (inactive).

Q: How did the log2 fold change turn out when SRCAP (UniProt Q6ZRS2) was run?
A: Its log2 fold change is -0.004 (inactive).

Q: With TBP (UniProt P20226) as the target, how does the log2 fold change read?
A: The log2 fold change was -0.003 (inactive).

Compound: CNCc1ccc(-c2[nH]c3cc(F)cc4c3c2CCNC4=O)cc1 [rucaparib]
Assay: as above
How it was run: as §1

Q: How did the log2 fold change turn out when SYNE2 isoform 2 (UniProt Q8WXH0) was run?
A: Its log2 fold change is -0.045 (inactive).

Q: Which log2 fold change does the source give for TBK1 (UniProt Q9UHD2) here?
A: Its log2 fold change is 0.106 (inactive).

Q: Which log2 fold change does the source give for TANGO6 (UniProt Q9C0B7) here?
A: Its log2 fold change is 0.586 (inactive).

Q: For SLC38A7 (UniProt Q9NVC3), which log2 fold change is on record?
A: The log2 fold change was 0.004 (inactive).

Q: With TENT5C (UniProt Q5VWP2) as the target, how does the log2 fold change read?
A: The log2 fold change was 0.171 (inactive).

Q: With SRXN1 (UniProt Q9BYN0) as the target, how does the log2 fold change read?
A: Its log2 fold change is 0.111 (inactive).

Q: SLC29A3 (UniProt Q9BZD2) was tested. Which log2 fold change did it give?
A: Its log2 fold change is -0.083 (inactive).

Q: For SMARCE1 (UniProt Q969G3), which log2 fold change is on record?
A: Its log2 fold change is -0.016 (inactive).

Q: With SRC isoform 2 (UniProt P12931) as the target, how does the log2 fold change read?
A: The log2 fold change was -0.343 (inactive).

Q: With SRFBP1 (UniProt Q8NEF9) as the target, how does the log2 fold change read?
A: Its log2 fold change is 0.446 (active).

Q: With SLC39A11 (UniProt Q8N1S5) as the target, how does the log2 fold change read?
A: Its log2 fold change is -0.518 (active).

Q: For TBC1D15 isoform 3 (UniProt Q8TC07), which log2 fold change is on record?
A: The log2 fold change was 0.059 (inactive).

Q: With TM7SF3 (UniProt Q9NS93) as the target, how does the log2 fold change read?
A: The log2 fold change was -0.077 (inactive).

Q: How did the log2 fold change turn out when SNX15 (UniProt Q9NRS6) was run?
A: The log2 fold change was -0.063 (inactive).

Q: For SPPL2B (UniProt Q8TCT7), which log2 fold change is on record?
A: The log2 fold change was -0.036 (inactive).

Q: SMIM20 isoform 2 (UniProt Q8N5G0) was tested. Which log2 fold change did it give?
A: Its log2 fold change is -0.088 (inactive).

Q: Which log2 fold change does the source give for SRSF9 (UniProt Q13242) here?
A: The log2 fold change was 0.376 (inactive).

Q: How did the log2 fold change turn out when SLC35F6 (UniProt Q8N357) was run?
A: The log2 fold change was -0.004 (inactive).

Q: How did the log2 fold change turn out when TBC1D20 isoform 3 (UniProt Q96BZ9) was run?
A: The log2 fold change was 0.05 (inactive).

Q: How did the log2 fold change turn out when TEX264 (UniProt Q9Y6I9) was run?
A: Its log2 fold change is 0.407 (inactive).

Q: How did the log2 fold change turn out when SPCS2 (UniProt Q15005) was run?
A: The log2 fold change was -0.062 (inactive).

Q: TJP1 (UniProt Q07157) was tested. Which log2 fold change did it give?
A: The log2 fold change was 0.018 (inactive).

Q: Which log2 fold change does the source give for TACC2 (UniProt O95359) here?
A: The log2 fold change was -0.045 (inactive).

Q: With SSBP4 (UniProt Q9BWG4) as the target, how does the log2 fold change read?
A: The log2 fold change was 0.022 (inactive).

Q: How did the log2 fold change turn out when SNRPB2 (UniProt P08579) was run?
A: Its log2 fold change is 0.058 (inactive).

Q: For STK26 (UniProt Q9P289), which log2 fold change is on record?
A: Its log2 fold change is -0.005 (inactive).

Q: With SP100 isoform 4 (UniProt P23497) as the target, how does the log2 fold change read?
A: Its log2 fold change is -0.065 (inactive).

Q: STARD3NL (UniProt O95772) was tested. Which log2 fold change did it give?
A: The log2 fold change was -0.164 (inactive).

Q: For SNX5 (UniProt Q9Y5X3), which log2 fold change is on record?
A: The log2 fold change was -0.054 (inactive).

Q: With TMBIM6 isoform 2 (UniProt P55061) as the target, how does the log2 fold change read?
A: The log2 fold change was -0.065 (inactive).

Q: TARS2 (UniProt Q9BW92) was tested. Which log2 fold change did it give?
A: The log2 fold change was 0.009 (inactive).

Q: For SPTBN1 (UniProt Q01082), which log2 fold change is on record?
A: Its log2 fold change is 0.084 (inactive).

Q: Which log2 fold change does the source give for SLC35A1 (UniProt P78382) here?
A: The log2 fold change was 0.048 (inactive).

Q: For SLC38A2 (UniProt Q96QD8), which log2 fold change is on record?
A: Its log2 fold change is -0.044 (inactive).

Q: With TAOK2 (UniProt Q9UL54) as the target, how does the log2 fold change read?
A: The log2 fold change was -0.012 (inactive).

Q: Which log2 fold change does the source give for SUN1 isoform 9 (UniProt O94901) here?
A: The log2 fold change was 0.083 (inactive).

Q: SRCAP (UniProt Q6ZRS2) was tested. Which log2 fold change did it give?
A: The log2 fold change was -0.058 (inactive).

Q: Which log2 fold change does the source give for TBP (UniProt P20226) here?
A: The log2 fold change was 0.088 (inactive).
